Measured values as given in PubChem BioAssay (Tox21).
Inconclusive results are not listed. A call without a number means that no potency is given here. The source made the active and inactive calls. Unless noted, the call rests on the fitted dose curve; in most records, active means well fitted curve in the direction sought with a large enough effect in the repeat runs; inconclusive means weak or mixed curves; inactive means no such curve, though single readings can be large; an effect the other way counts as inactive or inconclusive.

Experiments:
[1] = qHTS assay to identify small molecule antagonists of the sonic hedgehog signaling (Shh) pathway (AID 1259369; calls by dose curve; further: nearly all actives have a fitted effect of over 45% in size; further: potency means the concentration at half of the fitted maximal effect)
Procedure, shortened: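 Antagonist mode: compound added to 3T3 Gli1-Luc cells followed by conditioned-medium stimulation, 24 h at 37 C, 5% CO2. Inhibition taken as loss of Gli1-driven luciferase luminescence.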

[2] = qHTS assay to identify small molecule agonists of the androgen receptor (AR) signaling pathway in the presence of an antagonist - cell viability counter screen (AID 1259379);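 further: MDA-kb2 human breast cancer cells carrying an MMTV luciferase reporter; series mostly up to about 92 µM; nearly all actives have a fitted effect of over 25% in size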
Procedure, shortened: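 Cytotoxicity counter-screen run in the same wells as the nilutamide-challenged (3.0 µM final) AR agonist assay in MDA-kb2 cells. Compounds tested at 15 concentrations for 16 h, 37 °C without CO2; CellTiter-Fluor fluorescence read.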

[3] = qHTS assay to identify small molecule agonists of the estrogen receptor beta (ER-beta) signaling pathway - cell viability counter screen (AID 1259380); further: nearly all actives have a fitted effect of over 30% in size; further: potency means the concentration at half of the fitted maximal effect
Procedure, shortened: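 Cell viability counter screen: CellTiter-Glo luminescence (30 min, room temperature) measured in the same wells as the beta-lactamase readout, after 16 hr compound exposure at 37C of ER-beta-bla HEK293T cells in 2% charcoal-stripped FBS medium.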

[4] = molecular target: Androgen receptor (Homo sapiens) (UniProt P10275); assay: qHTS assay to identify small molecule agonists of the androgen receptor (AR) signaling pathway in the presence of an antagonist (AID 1259381; calls by dose curve; further: nearly all actives have a fitted effect of over 15% in size)
Androgen receptor (Homo sapiens), sequence (P10275 whole entry, looked up): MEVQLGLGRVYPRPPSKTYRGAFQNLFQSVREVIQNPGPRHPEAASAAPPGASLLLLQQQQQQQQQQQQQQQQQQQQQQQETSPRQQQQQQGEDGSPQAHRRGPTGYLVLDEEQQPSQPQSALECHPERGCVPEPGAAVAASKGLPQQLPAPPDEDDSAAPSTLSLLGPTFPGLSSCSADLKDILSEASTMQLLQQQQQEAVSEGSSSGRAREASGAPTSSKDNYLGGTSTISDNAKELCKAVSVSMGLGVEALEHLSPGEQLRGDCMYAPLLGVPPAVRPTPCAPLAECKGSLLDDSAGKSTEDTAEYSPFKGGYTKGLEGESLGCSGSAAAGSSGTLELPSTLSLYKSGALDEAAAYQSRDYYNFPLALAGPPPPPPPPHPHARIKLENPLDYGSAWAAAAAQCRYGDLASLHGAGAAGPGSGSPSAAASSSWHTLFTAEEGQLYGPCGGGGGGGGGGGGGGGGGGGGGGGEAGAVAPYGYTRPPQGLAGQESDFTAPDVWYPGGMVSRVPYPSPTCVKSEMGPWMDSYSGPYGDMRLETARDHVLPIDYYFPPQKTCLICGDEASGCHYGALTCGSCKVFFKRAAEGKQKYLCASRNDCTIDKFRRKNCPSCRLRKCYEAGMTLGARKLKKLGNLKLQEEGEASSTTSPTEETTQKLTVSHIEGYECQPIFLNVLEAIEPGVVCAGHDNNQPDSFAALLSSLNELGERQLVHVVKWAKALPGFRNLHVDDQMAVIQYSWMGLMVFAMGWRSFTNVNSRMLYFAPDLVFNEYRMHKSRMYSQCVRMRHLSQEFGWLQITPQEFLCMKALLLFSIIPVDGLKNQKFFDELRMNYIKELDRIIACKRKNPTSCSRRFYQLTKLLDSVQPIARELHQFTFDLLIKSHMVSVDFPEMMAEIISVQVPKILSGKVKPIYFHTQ
Procedure, shortened: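 Agonist-mode confirmation run against 3.0 uM final nilutamide: compounds titrated at 15 concentrations onto MDA-kb2 MMTV-luciferase reporter cells. Luminescence measured with ONE-Glo following 16 hr incubation, 37C, 0% CO2.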

[5] = molecular target: Estrogen receptor (Homo sapiens) (UniProt P03372); assay: qHTS assay to identify small molecule agonists of the estrogen receptor alpha (ER-alpha) signaling pathway in the presence of an antagonist (AID 1259383; calls by dose curve; further: nearly all actives have a fitted effect of over 15% in size; further: potency means the concentration at half of the fitted maximal effect; on activation: top concentration of the series differs between compounds)
Estrogen receptor (Homo sapiens), sequence (P03372 whole entry, looked up): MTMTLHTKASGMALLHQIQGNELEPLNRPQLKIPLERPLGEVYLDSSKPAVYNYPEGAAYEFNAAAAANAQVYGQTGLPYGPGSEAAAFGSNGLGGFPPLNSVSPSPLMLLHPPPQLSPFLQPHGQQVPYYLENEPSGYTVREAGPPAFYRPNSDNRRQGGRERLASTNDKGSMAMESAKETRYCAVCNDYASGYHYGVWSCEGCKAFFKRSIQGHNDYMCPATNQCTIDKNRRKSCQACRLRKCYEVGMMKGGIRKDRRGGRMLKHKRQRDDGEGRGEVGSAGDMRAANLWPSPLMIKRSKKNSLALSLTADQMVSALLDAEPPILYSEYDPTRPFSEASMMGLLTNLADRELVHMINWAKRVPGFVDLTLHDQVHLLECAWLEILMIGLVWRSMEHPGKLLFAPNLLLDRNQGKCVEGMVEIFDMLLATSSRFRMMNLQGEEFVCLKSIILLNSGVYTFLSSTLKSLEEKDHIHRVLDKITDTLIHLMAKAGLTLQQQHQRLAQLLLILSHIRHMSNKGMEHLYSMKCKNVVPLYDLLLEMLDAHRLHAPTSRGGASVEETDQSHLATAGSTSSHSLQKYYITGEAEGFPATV
Procedure, shortened: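 Agonist-mode confirmation run in the presence of 10.0nM (final) ICI-182,780 antagonist. The reporter was ERE-driven luciferase in VM7Luc4E2 cells, grown in charcoal-stripped serum. Cells were exposed to 15-concentration compound series for 22hr, then ONE-Glo luminescence was read.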

[6] = molecular target: Thyrotropin receptor (Homo sapiens) (UniProt P16473); assay: qHTS assay to identify small molecule antagonists of the thyroid stimulating hormone receptor (TSHR) signaling pathway (AID 1259385; calls by dose curve; further: nearly all actives have a fitted effect of over 20% in size)
Thyrotropin receptor (Homo sapiens), sequence (P16473 whole entry, looked up): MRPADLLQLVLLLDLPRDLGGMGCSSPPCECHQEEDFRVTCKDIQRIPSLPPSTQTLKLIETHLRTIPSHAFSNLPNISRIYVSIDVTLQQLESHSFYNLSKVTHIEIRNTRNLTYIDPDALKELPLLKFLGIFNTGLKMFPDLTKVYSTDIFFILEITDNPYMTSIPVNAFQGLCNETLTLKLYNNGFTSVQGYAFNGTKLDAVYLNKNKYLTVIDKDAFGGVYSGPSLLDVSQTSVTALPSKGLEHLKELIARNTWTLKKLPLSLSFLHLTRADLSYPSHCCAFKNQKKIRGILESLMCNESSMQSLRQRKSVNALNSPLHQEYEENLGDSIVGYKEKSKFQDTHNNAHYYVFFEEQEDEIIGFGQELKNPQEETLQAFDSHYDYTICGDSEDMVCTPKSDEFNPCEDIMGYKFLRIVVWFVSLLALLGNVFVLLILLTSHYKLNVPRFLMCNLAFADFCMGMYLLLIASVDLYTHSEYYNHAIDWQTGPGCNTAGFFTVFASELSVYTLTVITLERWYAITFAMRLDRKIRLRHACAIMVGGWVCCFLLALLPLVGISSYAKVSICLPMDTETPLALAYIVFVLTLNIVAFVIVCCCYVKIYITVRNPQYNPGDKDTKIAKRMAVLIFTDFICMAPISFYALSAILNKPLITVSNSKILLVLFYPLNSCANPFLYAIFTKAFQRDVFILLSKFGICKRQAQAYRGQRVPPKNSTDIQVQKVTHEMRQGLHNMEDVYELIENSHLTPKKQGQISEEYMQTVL
Procedure, shortened: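 TSHR-HEK293 cells were plated and held 18 h at 37C/5% CO2, then given compound plus Ro20-1724 and stimulated with TSH at 1.5 ng/mL final. After 30 min at room temperature, cAMP was detected with cAMP-d2/anti-cAMP-cryptate (1 h) by fluorescence.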

[7] = qHTS assay to identify small molecule agonists of the estrogen receptor alpha (ER-alpha) signaling pathway in the presence of an antagonist - cell viability counter screen (AID 1259386); further: nearly all actives have a fitted effect of over 30% in size; further: potency means the concentration at half of the fitted maximal effect
Procedure, shortened: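 Compounds tested at 15 concentrations for 22 h at 37C alongside 10.0nM (final) ICI-182,780 antagonist, in VM7Luc4E2 cells grown in phenol red-free, charcoal-stripped medium. Viability read by CellTiter-Fluor fluorescence after 1 h reagent incubation.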

[8] = molecular target: Progesterone receptor (Homo sapiens) (UniProt P06401); assay: qHTS assay to identify small molecule agonists of the progesterone receptor (PR) signaling pathway (AID 1346784; calls by dose curve; further: nearly all actives have a fitted effect of over 30% in size)
Progesterone receptor (Homo sapiens), sequence (P06401 whole entry, looked up): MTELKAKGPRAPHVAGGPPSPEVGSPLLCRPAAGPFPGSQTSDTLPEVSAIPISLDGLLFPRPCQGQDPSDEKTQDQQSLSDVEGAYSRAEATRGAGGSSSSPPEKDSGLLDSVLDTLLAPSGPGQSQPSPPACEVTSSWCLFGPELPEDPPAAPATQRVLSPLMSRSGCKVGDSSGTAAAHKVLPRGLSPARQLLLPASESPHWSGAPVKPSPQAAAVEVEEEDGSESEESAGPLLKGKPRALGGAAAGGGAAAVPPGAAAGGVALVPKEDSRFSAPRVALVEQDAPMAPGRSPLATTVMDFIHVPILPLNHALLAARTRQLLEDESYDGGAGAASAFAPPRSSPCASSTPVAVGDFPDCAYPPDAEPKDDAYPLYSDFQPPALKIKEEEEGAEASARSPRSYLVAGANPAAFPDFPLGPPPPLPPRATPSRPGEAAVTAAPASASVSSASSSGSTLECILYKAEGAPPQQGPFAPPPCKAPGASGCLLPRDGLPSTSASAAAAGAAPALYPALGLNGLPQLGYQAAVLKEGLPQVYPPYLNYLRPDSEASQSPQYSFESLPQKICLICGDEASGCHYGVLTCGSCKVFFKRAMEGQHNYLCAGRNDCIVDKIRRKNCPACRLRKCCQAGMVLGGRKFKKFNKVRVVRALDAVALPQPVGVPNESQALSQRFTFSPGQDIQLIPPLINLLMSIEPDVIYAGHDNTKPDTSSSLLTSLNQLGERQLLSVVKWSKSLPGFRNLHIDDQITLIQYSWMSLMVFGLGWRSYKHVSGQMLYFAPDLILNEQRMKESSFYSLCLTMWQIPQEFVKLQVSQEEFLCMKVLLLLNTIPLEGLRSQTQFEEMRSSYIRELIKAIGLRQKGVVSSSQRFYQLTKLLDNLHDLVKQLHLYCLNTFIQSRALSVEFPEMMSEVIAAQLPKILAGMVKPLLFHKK
Procedure, shortened: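 PR-UAS-bla HEK 293T cells (beta-lactamase reporter under UAS) in 2% charcoal-stripped FBS, dosed with 23 nL compound after 6 hr, incubated 16hr at 37C. LiveBLAzer B/G FRET substrate added, fluorescence read after 2 hours.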

[9] = qHTS assay to identify small molecule agonists of the progesterone receptor (PR) signaling pathway - cell viability counter screen (AID 1346799; calls by dose curve; further: nearly all actives have a fitted effect of over 45% in size; further: potency means the concentration at half of the fitted maximal effect)
Procedure, shortened: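 Counter screen in the PR-UAS-bla HEK293T wells (2% charcoal-stripped FBS, 16 h compound exposure at 37 C) after the bla read. CellTiter-Glo added, 30 min at room temperature, luminescence read as cell viability.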

[10] = qHTS assay to identify small molecule agonists of the TGF-beta/Smad signaling pathway - cell viability counter screen (AID 1346829); further: top concentration of the series differs between compounds; nearly all actives have a fitted effect of over 45% in size
Procedure, shortened: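 Same-well cytotoxicity: CellTiter-Glo added after the 2 hr room-temperature beta-lactamase substrate step, luminescence measured 30 min later; cells had 5 hr of compound at 37 C.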

[11] = qHTS assay to identify small molecule agonists of the TGF-beta/Smad signaling pathway (AID 1346859; active means well fitted activation curve with a large enough effect in the signal ratio in the repeat runs, not every such curve was filed as active; the % refers to the signal ratio; further: series mostly up to about 77 µM)
Procedure, shortened: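 SBE-bla HEK293T cells plated overnight, then compound exposure for 5 h at 37 C. Beta-lactamase reporter read with LiveBLAzer B/G FRET substrate after 2 h at room temperature, fluorescence at 405 nm excitation, 460/530 nm emission.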

[12] = molecular target: Thyrotropin-releasing hormone receptor (Homo sapiens) (UniProt P34981); assay: qHTS assay to identify small molecule antagonists of the thyrotropin-releasing hormone receptor (TRHR) signaling pathway (AID 1346877; active means well fitted inhibition curve with a large enough effect in the repeat runs, not every such curve was filed as active; further: series mostly up to about 51 µM)
Thyrotropin-releasing hormone receptor (Homo sapiens), sequence (P34981 whole entry, looked up): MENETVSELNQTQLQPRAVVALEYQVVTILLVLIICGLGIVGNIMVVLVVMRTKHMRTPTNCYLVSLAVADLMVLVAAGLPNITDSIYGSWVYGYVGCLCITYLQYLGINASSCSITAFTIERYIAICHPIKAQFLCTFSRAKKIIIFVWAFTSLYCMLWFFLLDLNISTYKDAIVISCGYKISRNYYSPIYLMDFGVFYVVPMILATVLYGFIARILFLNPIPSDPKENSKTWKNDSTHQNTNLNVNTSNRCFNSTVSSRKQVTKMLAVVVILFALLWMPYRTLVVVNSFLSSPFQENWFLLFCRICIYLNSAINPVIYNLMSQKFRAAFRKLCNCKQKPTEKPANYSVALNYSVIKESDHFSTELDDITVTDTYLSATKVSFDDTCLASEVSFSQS
Procedure, shortened: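 Antagonist mode: after a 5 min room-temperature compound exposure, cells were stimulated with 1 nM (final) TRH. Dye-loaded TRHR-HEK293 cells were used, and calcium-dependent fluorescence was followed for 3 min, with 15-point titrations run in triplicate.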

[13] = qHTS assay to identify small molecule antagonists of the estrogen receptor beta (ER-beta) signaling pathway - cell viability counter screen (AID 1259382); further: series mostly up to about 92 µM; nearly all actives have a fitted effect of over 55% in size
Procedure, shortened: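 Cytotoxicity was measured in the same wells by CellTiter-Glo luminescence after 30 min at room temperature. Cells were ER-beta-bla HEK293T in charcoal-stripped serum, given compound together with 1 nM E2 and incubated 16 h at 37C.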

[14] = molecular target: Progesterone receptor (Homo sapiens) (UniProt P06401); assay: qHTS assay to identify small molecule antagonists of the progesterone receptor (PR) signaling pathway (AID 1346795; active means well fitted inhibition curve with a large enough effect in the signal ratio in the repeat runs, not every such curve was filed as active; the % refers to the signal ratio; further: potency means the concentration at half of the fitted maximal effect)
Procedure, shortened: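 PR-UAS-bla HEK293T cells with beta-lactamase reporter under UAS control, in 2% charcoal-stripped FBS, treated with compounds plus 1 nM promegestone (R5020, final) for 16 hr at 37C. Read-out: FRET beta-lactamase substrate fluorescence after 2 hr at room temperature.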

[15] = qHTS assay to identify small molecule antagonists of the progesterone receptor (PR) signaling pathway - cell viability counter screen (AID 1346798); further: series mostly up to about 92 µM; nearly all actives have a fitted effect of over 50% in size
Procedure, shortened: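 PR-UAS-bla HEK293T cells, 3,000/well in 2% charcoal-stripped FBS medium, dosed with compounds plus R5020 agonist and incubated 16 h at 37C. Viability then measured in the same wells by CellTiter-Glo luminescence after 30 min at RT.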

[16] = qHTS assay to identify small molecule antagonists of the TGF-beta/Smad signaling pathway - cell viability counter screen (AID 1346824); further: nearly all actives have a fitted effect of over 50% in size
Procedure, shortened: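 SBE-bla HEK 293T cells were plated overnight at 37 C, then given compounds in DMSO plus TGF-beta1 (added as 0.25 ng/mL solution) for 5 hr. After the bla read, CellTiter-Glo was added to the same wells and luminescence read after 30 min at room temperature.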

[17] = molecular target: Thyrotropin-releasing hormone receptor (Homo sapiens) (UniProt P34981); assay: qHTS assay to identify small molecule agonists of the thyrotropin-releasing hormone receptor (TRHR) signaling pathway (AID 1346891; calls by dose curve; further: series mostly up to about 58 µM)
Procedure, shortened: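 HEK293 cells expressing TRHR plated 18 h at 37 C/5% CO2, calcium dye-loaded 2 h at 37 C, then compound added (agonist mode); kinetic calcium fluorescence read 3 min at 1 s intervals; 15 concentrations in triplicate.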

[18] = molecular target: Estrogen receptor beta (Homo sapiens) (UniProt Q92731); assay: qHTS assay to identify small molecule antagonists of the estrogen receptor beta (ER-beta) signaling pathway (AID 1259378; active means well fitted inhibition curve with a large enough effect in the signal ratio in the repeat runs, not every such curve was filed as active; the % refers to the signal ratio)
Estrogen receptor beta (Homo sapiens), sequence (Q92731 whole entry, looked up): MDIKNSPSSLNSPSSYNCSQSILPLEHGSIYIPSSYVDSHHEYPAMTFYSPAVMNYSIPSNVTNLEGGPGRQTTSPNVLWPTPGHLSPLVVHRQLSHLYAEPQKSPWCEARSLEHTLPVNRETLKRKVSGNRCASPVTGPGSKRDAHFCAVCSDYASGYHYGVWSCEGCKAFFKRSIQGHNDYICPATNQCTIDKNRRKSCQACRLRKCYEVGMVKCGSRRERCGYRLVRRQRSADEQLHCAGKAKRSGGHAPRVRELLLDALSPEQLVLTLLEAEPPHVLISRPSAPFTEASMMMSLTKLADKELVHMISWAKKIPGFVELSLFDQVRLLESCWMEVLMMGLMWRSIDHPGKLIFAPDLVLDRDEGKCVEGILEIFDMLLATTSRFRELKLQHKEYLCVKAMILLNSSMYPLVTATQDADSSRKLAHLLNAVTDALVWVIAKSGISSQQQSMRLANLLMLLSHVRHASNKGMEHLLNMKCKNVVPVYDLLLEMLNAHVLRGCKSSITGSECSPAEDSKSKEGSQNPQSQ
Procedure, shortened: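 ER-beta-UAS-bla HEK293T (GripTite) cells in 2% charcoal-stripped FBS medium were preincubated 6 hr at 37C, dosed with compound, then stimulated with 1 nM E2 (final) for 16 hr; beta-lactamase reporter read by B/G FRET fluorescence after 2 hr substrate loading.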

[19] = qHTS assay to identify small molecule agonists or antagonists of the thyroid stimulating hormone receptor (TSHR) signaling pathway - wild type cell line counter screen (AID 1259384; calls by dose curve)
Procedure, shortened: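 Wild-type HEK293 cells were plated 18 h at 37 C/5% CO2, pin-dosed with compound plus Ro20-1724 medium, held 30 min at room temperature, then given cAMP-d2 and anti-cAMP-cryptate; fluorescence was read after 1 h. Fifteen concentrations, triplicate.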

[20] = molecular target: Estrogen receptor beta (Homo sapiens) (UniProt Q92731); assay: qHTS assay to identify small molecule agonists of the estrogen receptor beta (ER-beta) signaling pathway (AID 1259377; active means well fitted activation curve with a large enough effect in the signal ratio in the repeat runs, not every such curve was filed as active; the % refers to the signal ratio)
Procedure, shortened: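 ER-beta-UAS-bla HEK293T cells in medium with 2% charcoal-stripped FBS were exposed to compounds for 16 h at 37C. Beta-lactamase reporter activity was read as fluorescence after 2 h with LiveBLAzer B/G FRET substrate at room temperature.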

Row | Structure (SMILES) | Potency [1] | Potency [2] | Potency [3] | Potency [4] | Potency [5] | Potency [6] | Potency [7] | Potency [8] | Potency [9] | Potency [10] | outcome [11] | Potency [12] | Potency [13] | Potency [14] | Potency [15] | Potency [16] | Potency [17] | Potency [18] | outcome [19] | Potency [20]
1 | c1cc2ccc3cccc4ccc(c1)c2c34 | inactive | inactive | 32.1 µM (active) | inactive | 64.1 µM (active) | inactive | inactive | inactive | 28.6 µM (active) | inactive | inactive | inactive |  |  |  |  |  |  |  | 
2 | O=C(C(Cl)(Cl)Cl)C(Cl)(Cl)Cl | inactive | inactive | inactive | inactive | inactive |  | inactive | inactive | inactive | inactive | inactive | inactive | inactive | inactive | inactive | inactive | inactive |  |  | 
3 | CCOP(=O)(OCC)SCCSCC | inactive | inactive | inactive |  | inactive | inactive | inactive | inactive | inactive | inactive | inactive | inactive |  | inactive | inactive | inactive |  | inactive |  | 
4 | COC(=O)c1cncn1C(C)c1ccccc1 (configuration not stated) | inactive | inactive | inactive |  | inactive | inactive | inactive | inactive |  | inactive | inactive |  | inactive | inactive | inactive | inactive |  |  | inactive | 
5 | O=C(OC1CCCCC1)c1ccccc1C(=O)OC1CCCCC1 | 51.2 µM (active) | inactive |  |  | inactive | inactive |  |  |  | inactive | inactive | inactive |  | 16.2 µM (active) | inactive |  | inactive |  | inactive | 
6 | C/C=C/C=O | inactive | inactive |  |  |  |  | inactive | inactive | inactive | inactive | inactive |  |  | inactive | inactive | inactive |  |  |  | 
7 | COCCOCCO | 27.3 µM (active) | inactive |  |  | inactive | inactive | inactive | inactive |  |  |  |  | inactive |  |  |  |  |  | inactive | 
8 | CCN(C)N=O | inactive | inactive | inactive |  | inactive | inactive | inactive | inactive | inactive | inactive | inactive |  | inactive | inactive | inactive | inactive |  |  |  | 
9 | CC(Cl)C(C)Cl (configuration not stated) |  | inactive | inactive |  | inactive |  | inactive | inactive | inactive | inactive | inactive | inactive | inactive | inactive | inactive | inactive | inactive | inactive |  | inactive
10 | CC(C)O.CC(C)O.OCCN(CCO)CCO.OCCN(CCO)CCO.[Ti] | inactive | inactive | inactive |  |  | inactive | inactive | inactive | inactive | inactive | inactive |  | inactive | inactive | inactive | inactive |  |  |  | 
11 | ClP(Cl)(Cl)(Cl)Cl | inactive | inactive | inactive |  | inactive |  | inactive | inactive | inactive | inactive | inactive | inactive | inactive | inactive | inactive | inactive | inactive |  |  | 
12 | NNC(=O)c1cccnc1 | inactive | inactive | inactive |  | inactive | inactive | inactive | inactive | inactive | inactive | inactive |  | inactive | inactive | inactive | inactive | inactive |  |  | 
13 | O=C=Nc1ccc(Cl)cc1 |  | inactive | 2.43 µM (active) |  | inactive |  | inactive |  |  | inactive | inactive | inactive |  |  |  | inactive | inactive | inactive |  | inactive
14 | BrCC(Br)C1CCC(Br)C(Br)C1 (configuration not stated) | inactive | inactive | inactive |  |  |  | inactive | inactive | inactive | inactive | inactive | inactive | inactive |  | inactive |  |  |  | inactive | 
15 | N#Cc1ccc(Cl)cc1 | inactive | inactive | inactive |  | inactive | inactive | inactive | inactive | inactive | inactive | inactive |  |  | inactive | inactive | inactive | inactive |  | inactive | 
16 | N#Cc1cc(I)c(O)c(I)c1 | 24.3 µM (active) |  | inactive | inactive |  |  | 48.6 µM (active) | inactive |  | inactive | inactive | inactive | inactive |  |  | inactive | inactive |  | inactive | 
17 | CC1(C)CCC(Cc2ccc(Cl)cc2)C1(O)Cn1cncn1 (configuration not stated) | 27.3 µM (active) |  |  |  | inactive | inactive | inactive | inactive | inactive | inactive | inactive | inactive |  | 4.33 µM (active) |  | inactive | inactive |  |  | 
18 | N#CCc1ccccc1 |  | inactive | inactive |  | inactive | inactive | inactive | inactive | inactive | inactive | inactive | inactive | inactive | inactive | inactive | inactive | inactive | inactive | inactive | inactive
19 | CC(C)=CCOc1c2occc2cc2ccc(=O)oc12 |  | inactive | inactive | inactive | inactive | inactive | inactive | inactive | inactive | inactive | inactive | inactive | inactive |  | inactive | inactive | inactive | inactive | inactive | inactive
